SMN2 splice up: qHTS Assay for Enhancers of SMN2 Splice Variant Expression | HEK293 SMN2-luciferase splicing reporter, luminescence, 30-36 h | Potency, µM (highest dose often 46.1 µM), without a hit: at the highest dose activity change, positive = activation, usual class: activators | 210,000 tested, 2.8% active | AID 1458, 2008; note: % of control where 0% means no effect; nearly all actives have a fitted effect of over 55% in size
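HEK293 cells carry an SMN2 […]–luciferase reporter in which exon 7 inclusion puts luciferase in frame. Cells were plated 10-12 h before compound addition, then incubated 30-36 h at 37C. ONE-Glo luminescence was read; sodium butyrate at 4.5 mM final served as control.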
NPC1 prom act: qHTS Assay for NPC1 Promoter Activators. 320,000 tested, 2.4% active. AID 485313, 2010. Potency, µM (series often up to 9.22 µM), for the others: top-dose activation, actives largely listed as activators. Huh7 NPC1 promoter luciferase reporter, 24 h; note: % of control where 0% means no effect; nearly all actives have a fitted effect of over 60% in size
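Quantitative HTS used a cell-based reporter: Huh7 cells stably bearing the NPC1 promoter upstream of luciferase were treated with compounds for 24 h, and promoter activation was read as luminescence.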
Rab9 promoter act: qHTS Assay for Rab9 Promoter Activators. Huh7 Rab9 promoter-luciferase reporter, luminescence, 24 h. Potency, µM (doses to about 9.22 µM), for the others: at the highest dose activation, negative = inhibition, most hits filed as activators. 320,000 tested, 2.8% active. AID 485297, 2010; note: % of control where 0% means no effect; nearly all actives have a fitted effect of over 60% in size
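Steps: seed 1500 Huh7 Rab9-luc cells per well, rest 2 h at 37 °C; add compound in DMSO; incubate 24 h; add luciferase reagent, 10 min ambient; read luminescence.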
ELG1 repair inh: qHTS screen for small molecules that inhibit ELG1-dependent DNA repair in human embryonic kidney (HEK293T) cells expressing luciferase-tagged ELG1; Potency, µM (highest dose often 46.1 µM), without a hit: at the highest dose activity change, negative = inhibition, most hits filed as inhibitors; AID 504467, 2011; 330,000 tested, 2.3% active; HEK293T ELG1-luciferase reporter, luminescence, 16 h; DNA damage induced by 5-fluorouridine; note: % is set by controls: 0 for no effect and ±100 for the full control effect; nearly all actives have a fitted effect of over 55% in size
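Cells (2,000 per well) received 5-fluorouridine plus test compound or DMSO and were incubated 16 hr at 37 °C, 5% CO2. Luciferase activity was read by luminescence 30 min after ONE-Glo addition; signal suppression marked inhibition of damage-induced ELG1 function.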
FLuc modulator: qHTS profiling assay for firefly luciferase inhibitor/activator using purifed enzyme and Km concentrations of substrates (counterscreen for miR-21 project); Luciferin 4-monooxygenase (Photinus pyralis), P08659; purified FLuc, Km substrates, luminescence inhibition; Potency, µM (top dose mostly 57.5 µM), for the others: at the top dose activity change, negative = inhibition, hits mostly inhibitors; 360,000 tested, 6.9% active; AID 588342, 2011;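 note: plate controls were vehicle for no effect and reference inhibitor for full effect; nearly all actives have a fitted effect of over 55% in size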
Target sequence (P08659 whole entry, looked up): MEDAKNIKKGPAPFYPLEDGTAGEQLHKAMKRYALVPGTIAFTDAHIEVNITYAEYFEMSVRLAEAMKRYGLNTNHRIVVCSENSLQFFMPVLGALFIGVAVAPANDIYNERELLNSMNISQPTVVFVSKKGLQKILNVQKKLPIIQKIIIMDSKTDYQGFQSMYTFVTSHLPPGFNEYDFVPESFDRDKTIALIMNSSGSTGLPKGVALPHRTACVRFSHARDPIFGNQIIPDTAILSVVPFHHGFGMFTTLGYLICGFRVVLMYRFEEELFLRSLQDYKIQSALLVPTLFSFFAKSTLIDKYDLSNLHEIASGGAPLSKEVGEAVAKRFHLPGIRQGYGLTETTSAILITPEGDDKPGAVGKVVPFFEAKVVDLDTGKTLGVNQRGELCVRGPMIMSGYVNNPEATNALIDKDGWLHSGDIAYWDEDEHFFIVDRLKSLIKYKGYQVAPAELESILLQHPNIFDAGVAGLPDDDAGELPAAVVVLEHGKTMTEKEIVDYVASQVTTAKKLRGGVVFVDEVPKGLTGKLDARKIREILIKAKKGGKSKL
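Biochemical qHTS of compounds, final roughly 60 µM downward over six points, against 10 nM purified firefly luciferase using Km concentrations of substrates (10 uM D-luciferin, 10 uM ATP) in Tris acetate pH 7.5 buffer; luminescence output.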
ELG1 genotoxic: qHTS screen for small molecules that induce genotoxicity in human embryonic kidney (HEK293T) cells expressing luciferase-tagged ELG1; HEK293T ELG1-luciferase reporter, luminescence, 16 h; Potency, µM (series often up to 46 µM), for the others: at the highest dose activity change, positive = activation, most hits filed as activators; 330,000 tested, 1.3% active; AID 504466, 2011; note: % of control where 0% means no effect; nearly all actives have a fitted effect of over 60% in size
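HEK293T cells expressing luciferase-tagged ELG1 were treated with compound or DMSO for 16 hr at 37°C. Luciferase activity was then read after 30 min with ONE-Glo at room temperature; rising signal flags genetic stress.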
An asterisk follows results filed as active; ? = inconclusive; . = no result given. Compounds with a hit are over-represented: about 9.2% of the library has one in this group of screens. Calls come from the whole dose curve; as a rule, active = well fitted curve in the direction sought with a large enough effect; inconclusive = small, poorly fitted or top-dose-only effect, or another doubt; inactive = no such curve, though single readings can be large; an effect the other way counts as inactive or inconclusive. Potency is the fitted concentration of half-maximal effect.

SMILES	SMN2 splice up	NPC1 prom act	Rab9 promoter act	ELG1 repair inh	FLuc modulator	ELG1 genotoxic
COc1cc(NC(=O)c2ccc(S(=O)(=O)N(C)c3ccccc3OC)cc2)cc(OC)c1	.	.	.	15µM*	.	-7%
COc1ccc(NS(=O)(=O)c2cc(NC(=O)c3ccc(Cl)cc3)ccc2N2CCOCC2)cc1	.	.	.	9.2µM*	.	-1%
Cc1ccc(Nc2nc(NCc3ccco3)c3ccccc3n2)cc1	-76%	6%	0%	?	21µM*	-16%
Cn1c(SCc2ccccc2Cl)nnc1-c1cnccn1	?	?	?	?	?	11µM*
O=C1/C(=C/C=C/c2ccco2)SC(=S)N1c1ccc(O)cc1	.	5%	6%	?	21µM*	8%
CCOc1ccc(NC(=O)CN2CCN(CC(=O)Nc3ccccc3OCC)CC2)cc1	.	.	.	.	-5%	.
NNC(=O)c1ccc(COc2ccc(Br)cc2)o1	.	12%	1%	-15%	-8%	-3%
Cc1ncoc1C(=O)Nc1nccs1	.	-2%	15%	16%	0%	2%
CCN(CC)c1ccc(NC(=O)Nc2cccc3ccccc23)cc1	.	?	18%	?	2.1µM*	16%
CCOC(=O)c1sc2nc(C)nc(NCc3ccc(F)cc3)c2c1C	.	-1%	0%	7.3µM*	-9%	-15%
CN(CC(=O)Nc1ccc(Cl)c(Cl)c1)C(=O)C1CCC1	.	.	.	3%	.	-1%
O=C(C1COc2ccccc2O1)N1CCN(c2ccc([N+](=O)[O-])cc2)CC1 (stereo not given)	.	.	.	?	.	-5%
CCC(C)n1c(SCc2ccc(F)cc2Cl)nc2ccsc2c1=O (stereo not given)	.	.	.	.	4%	.
Cc1nc2nc[nH]n2c(=O)c1CCOC(=O)c1ccccc1F	.	-4%	13%	-10%	11µM*	3%
Cc1cccc(-n2ncc3c(Nc4c(C)n(C)n(-c5ccccc5)c4=O)ncnc32)c1	3%	1%	7%	-4%	-8%	-2%
COC(=O)c1cnn(-c2cc(Oc3ccccc3)ncn2)c1N	.	?	2.5µM*	?	?	?
CCCn1c2ccccc2c2cnn(CC(=O)NCCCN(Cc3ccccc3)C(C)C)c(=O)c21	.	.	.	.	-3%	.
CCn1cc(CN2CCC(n3nccc3NC(=O)c3ccc4c(c3)OCO4)CC2)c(C)n1	.	0%	0%	15%	-4%	2%
Cc1cccc(NC(=O)CSc2nnc3c4ccccc4n(C)c3n2)c1	-12%	.	.	.	-1%	.
CCCc1nnc(SCC(=O)Nc2ccc(Cl)cc2Cl)o1	.	5%	1%	25%	-2%	-1%
CSc1ccc(CNCc2c(C(=O)O)c(C)n(Cc3ccc(F)cc3Cl)c2C)cc1	3%	.	.	.	-1%	.
CN(C)CCCN(C(=O)c1ccc(S(=O)(=O)N2CCCCCC2)cc1)c1nc2ccc(F)cc2s1	.	7%	10%	8.2µM*	6%	24%
Fc1ccc(NCc2ccccc2-c2nnc(-c3ccccc3Cl)o2)cc1	6%	.	.	.	6µM*	.
CCOc1ccc(OCc2ccc(C(=O)N(CC)CC)cc2)cc1	24%	?	?	?	15µM*	6%

Screening results as filed in PubChem BioAssay.
